Data from PubChem BioAssay AID1159580 (chemical genetic matrix, 2015).
Several values for one entry are separate records, joined by “and”; a condition that tells them apart may be missing. Equal values may be shown once. The whole screen tested about 5,500 compounds, of which about 2,000 (36%) were called active. Inconclusive results (about 18%) are left out. Rule as the data show it: active = normalized growth mostly below about 0.91 (no sharp cut-off); inconclusive = no clear call, values can overlap the other calls; inactive = mostly above about 0.92. Some of the results follow.

Assay: chemical genetic growth profiling, strain panel (AID 1159580);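 also: tested at 20 µM; growth read once vehicle control cultures reached saturation at 30 °C; 1 = growth at the plate median or of vehicle wells; lower values mean less growth of the strain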
Conditions: S. cerevisiae deletion strains, growth OD

Measured: normalized growth

O=c1[nH]c2ccccc2n1C1CCN(CCCC(c2ccc(F)cc2)c2ccc(F)cc2)CC1
active: locus YLL001W, strain dnm1, active compounds read low 0.893 | locus YLR320W, strain mms22, active compounds read low 0.784 | locus YMR058W, strain fet3, active compounds read low 0.897 | locus YMR205C, strain PFK2, active compounds read low 0.859
inactive: locus YJR075W, strain HOC1, active compounds read low 0.954 and 0.993 | locus YKL009W, strain mrt4, active compounds read low 0.963 | locus YKL068W, active compounds read low 0.993 | locus YKL085W, strain MDH1 (second series), active compounds read low 0.99 | locus YKL085W, strain MDH1, active compounds read low 0.99 | locus YKL160W, strain elf1, active compounds read low 0.914 | locus YKL190W, strain CNB1, active compounds read low 0.974 | locus YKR001C, strain vps1, active compounds read low 0.939 | locus YKR026C, strain gcn3, active compounds read low 1.03 | locus YKR091W, strain srl3, active compounds read low 1.01 | locus YLL026W, active compounds read low 0.988 | locus YLL041C, strain sdh2, active compounds read low 1.02 | locus YLR027C, strain aat2, active compounds read low 0.927 | locus YLR039C, strain RIC1, active compounds read low 1.02 | locus YLR058C, strain SHM2, active compounds read low 0.977 | locus YLR102C, strain apc9, active compounds read low 0.993 | locus YLR113W, strain HOG1, active compounds read low 0.967 | locus YLR221C, strain rsa3, active compounds read low 0.932 | locus YLR258W, strain gsy2, active compounds read low 0.981 | locus YLR262C, strain YPT6 (second series), active compounds read low 1.06 | locus YLR262C, strain YPT6, active compounds read low 1.04 | locus YLR268W, strain sec22, active compounds read low 0.98 | locus YLR330W, strain CHS5, active compounds read low 0.995 | locus YLR342W, strain FKS1 (second series), active compounds read low 0.94 | locus YLR342W, strain FKS1, active compounds read low 0.936 | locus YLR357W, strain rsc2, active compounds read low 0.877 | locus YLR370C, strain arc18, active compounds read low 0.962 | locus YLR371W, strain rom2, active compounds read low 0.989 | locus YLR384C, strain iki3, active compounds read low 1.04 | locus YLR418C, strain cdc73, active compounds read low 0.921 | locus YML016C, strain PPZ1, active compounds read low 0.992 | locus YML032C, strain rad52, active compounds read low 0.972 | locus YML120C, strain ndi1, active compounds read low 0.939 | locus YML124C, strain tub3, active compounds read low 1 | locus YMR078C, strain ctf18, active compounds read low 0.983 | locus YMR125W, strain sto1, active compounds read low 0.995 | locus YMR129W, active compounds read low 0.966 | locus YMR223W, strain ubp8, active compounds read low 0.978 | locus YMR231W, strain pep5, active compounds read low 1.02 | locus YMR263W, strain SAP30, active compounds read low 0.986 and 0.997 | locus YMR307W, strain GAS1, active compounds read low 1.04 and 0.999 | locus YNL067W, strain RPL9B, active compounds read low 0.987 | locus YNL071W, strain lat1, active compounds read low 1.01
